# Measurements published in PubChem BioAssay (NCATS).
# Records with an inconclusive call do not appear. Values without a mark were called inactive. Calls come from the whole dose curve; as a rule, active = well fitted inhibition curve with a large enough effect; inconclusive = small, poorly fitted or top-dose-only effect; inactive = flat fitted curve, though single readings scatter.
# Target: Calcium and integrin-binding protein 1 (Homo sapiens) (UniProt Q99828)
# Assay: Primary qHTS for Identification of Calcium Integrin Binding Protein 1 (CIB1) Competitor (AID 1508620);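 note: GST tagged CIB1 binding a fluorescein labelled alphaIIb integrin peptide tracer; top concentration of the series differs between compounds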
# Conditions: CIB1-GST / FITC-alphaIIb peptide fluorescence polarization; series mostly up to 114 µM; activity change, negative = inhibition: at the top concentration
# Outline: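 CIB1-GST (1 uM final) and compound incubated 15 min at room temperature before adding FITC-alphaIIb peptide tracer (100 nM final). Competition for binding read by fluorescence polarization (ex 480, em 540) after another 15 min at room temperature.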
# % is set by controls: 0 for no effect and ±100 for the full control effect.
# Calcium and integrin-binding protein 1 (Homo sapiens), sequence (Q99828 whole entry, looked up): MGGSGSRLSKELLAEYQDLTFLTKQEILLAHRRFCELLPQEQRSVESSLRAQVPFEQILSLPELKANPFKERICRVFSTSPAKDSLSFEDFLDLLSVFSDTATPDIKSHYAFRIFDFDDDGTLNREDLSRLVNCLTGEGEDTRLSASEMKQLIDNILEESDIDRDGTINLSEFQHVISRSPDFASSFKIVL
row,SMILES,"activity change, negative = inhibition [%]"
1,Cc1ccc(S(=O)(=O)N2CCN(S(=O)(=O)c3ccc4c(c3)OCCO4)CC2)cc1,-4.36
2,N#CN1CCC(N[S+](=O)([O-])c2cccc(F)c2)CC1,3.12
3,Fc1cnc(-c2ccccc2C(F)F)nc1NCC1CCN(c2cnccn2)C1 (stereo not given),-2.93
4,COc1ccccc1C1=Nn2c(nnc2-c2ccccc2OC)SC1,5.28
5,Cc1cc(NC(=O)Nc2nnc(C3CCCCC3)s2)ccc1Br,0.722
6,O=C1CCCC2=C1C(c1[nH]ncc1Br)N=C(Nc1nc3ccccc3o1)N2 (stereo not given),-18.5
7,CN(C)c1ccc(C(=O)NCC(=O)OC(C(=O)Nc2cc(C(F)(F)F)ccc2Cl)c2ccccc2)cc1 (stereo not given),5.84
8,Cc1csc(CN(C)c2ncnc3ccc(-c4ccc5c(c4)OCO5)cc23)n1,-1.61
9,S=C(Nc1ccc(Cl)c(Cl)c1)Nc1nnc(-c2ccncc2)o1,-1.5
10,COc1ccc(Nc2cc(O)c3ncccc3c2)cc1,-7.43
11,COc1ccc(C(F)(F)F)cc1NC(=O)C(OC(=O)CNC(=O)c1ccccc1)c1ccccc1 (stereo not given),2.97
12,CNc1oc(-c2cccc(Cl)c2)nc1C#N,-1.69
13,O=C(CSc1nnc(-c2cccc([S+](=O)([O-])N3CCCC3)c2)n1-c1ccccc1)Nc1ccc(Br)cc1,13.7
14,Oc1ccc(/C=C/c2c(F)cccc2F)c2cccnc12,-9.9
15,Cc1cc(NS(=O)(=O)c2cc3c(cc2N[C@@H](C)CO)NC(=O)CC3)ccc1F,-3.08
16,O=c1c2ccccc2nc2sc(Nc3cccc(Br)c3)nn12,4.11
17,Cc1cnc(-c2ccccc2C(C)C)nc1NCC1CCN(C)CC1,2.08
18,Cc1ccnc(NC(=S)N2CCN(c3ccc(Cl)c(Cl)c3)CC2)c1,-8.7
19,CCOC(=O)c1ccoc1-c1ccc2ncnc(N(C)Cc3sccc3C)c2c1,2.54
20,O=[S+]([O-])(c1ccc(N2CCOCC2)nc1)N1CCN([S+](=O)([O-])c2c(F)cccc2F)CC1,-3.05

row,SMILES,"activity change, negative = inhibition [%]"
1,O=C1CCCC2=C1C1(CCC1)N=C(Nc1nc3ccccc3o1)N2,-22.2
2,N#Cc1nc(Nc2cc(F)cc(F)c2)c2ncn(CCCN3CCCC3)c2n1,5.67
3,COc1cccc(C2c3c(ncn(Cc4cccs4)c3=N)Oc3ccc4ccccc4c32)c1 (stereo not given),5.93
4,COc1ccc(Cn2ncc3c4sc(C)cc4n(C)c3c2=O)cc1,0.153
5,Cc1cc(C)n2ncc(C(=O)Nc3ccc4c(c3)OCCO4)c2n1,2.7
6,c1cncc(CNc2ncnc3ccc(-c4ccc5c(c4)OCO5)cc23)c1,-1.88
7,Cn1nnnc1Sc1ncnc2scc(-c3ccccc3Br)c12,2.41
8,COc1ccc(C2Nc3ccccc3C(=O)N2Cc2ccco2)cc1COc1ccc(NC(C)=O)cc1 (stereo not given),4.83
9,O=C(NC1CCCc2c1cnn2-c1ccc(F)cc1F)c1ccc(C2(C(F)(F)F)N=N2)cc1 (stereo not given),-0.869
10,C#CCOc1cc(C2=Nn3c(nnc3-c3cccc(OCC(C)=O)c3)SC2)ccc1OC,-2.43
11,O=C(CN1C(=O)N/C(=C\c2cccn2-c2cccc(C(=O)O)c2)C1=O)Nc1ccc(Cl)cc1,-2.55
12,Cn1c2cc(C=O)sc2c2cnn(Cc3ccccc3F)c(=O)c21,2.22
13,COc1ccccc1NC(=O)c1ccc2ccccc2c1,4.28
14,Cc1ccnc(C(=S)N2CCN(c3cccc(C(F)(F)F)c3)CC2)c1,-1.34
15,CC1=C(C(=O)Nc2ccc(C)cc2)C(c2ccccc2Br)N=C(Nc2nc3ccccc3o2)N1 (stereo not given),3.81
16,Cn1nnnc1Sc1ncnc2scc(-c3ccc([N+](=O)[O-])cc3)c12,-17.5
17,COc1ccc(C2c3c(N)nc(Cc4ccccc4)nc3Oc3ccc4ccccc4c32)cc1OC (stereo not given),5.34
18,COc1ccc(C(=O)Nc2ccc(-c3nc4ccccc4[nH]3)cc2)cc1Br,2.69
19,Cc1ccc(CNc2ccc(N3CCN(C(=O)OC(C)(C)C)CC3)cc2)cc1,0.537
20,O=C1c2ccccc2NC(c2ccccc2O)N1Cc1ccccc1 (stereo not given),0.512
